Active and inactive are the calls of the source.

The nature of assay [1]: small molecules captured by biotinylated probe aFSTL3 – biochemical, small-molecule microarray, fluorescence 635/667, stem cell growth factor project, primary screen (AID 1064).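 Further: measures binding of the biotinylated anti-FSTL3 antibody to printed compounds.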 The following applies: higher = more signal.
Assay [2] is described as follows: binders from COS7 lysate, DM2A8 probe, primary screen, torsin A project, cell lysate, small-molecule microarray, fluorescence 635/667 (AID 1065). The following applies: higher = more signal, COS7 lysate expressing mutant human TOR1A.
The nature of assay [3]: small molecules captured by biotinylated probe aFGF2 – biochemical, small-molecule microarray, fluorescence 635/667, stem cell growth factor project, primary screen (AID 1067).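 Further: measures binding of biotinylated aFGF2 protein to printed compounds on slides; z-score merges feature fluorescence and signal-to-noise across triplicate slides.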 As to conditions: higher = more signal.
The nature of assay [4]: small molecules captured by biotinylated probe aFGF10 – biochemical, small-molecule microarray, fluorescence 635/667, stem cell growth factor project, primary screen (AID 1071).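 Further: score merges 667 nm spot intensity and signal to noise from triplicate slides.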 The following applies: higher = more signal.
For assay [5], the target named is Neurogenic locus notch homolog protein 2 (Homo sapiens) (UniProt Q04721). Description: small molecules binding Notch2 protein – biochemical, small-molecule microarray, 635 nm fluorescence, stem cell growth factors, primary screen (AID 1073). As to conditions: higher = more signal.
The target of assay [6] is Pro-neuregulin-1, membrane-bound isoform (Homo sapiens) (UniProt Q02297). Description: small molecules binding neuregulin-1 protein – biochemical, small-molecule microarray, fluorescence 635/667, psychiatric disease protein project, primary screen (AID 1075).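 Further: score combines 667 nm spot fluorescence with signal to noise.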 The following applies: NRG1 binding, 635 nm fluorescence, higher = more signal.
Assay [7] deals with Neuregulin-1 EGF-like domain. In words: small molecules binding NRG1 EGF domain – biochemical, small-molecule microarray, 635 nm fluorescence, primary screen (AID 1081).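 Further: binding of the protein to compounds printed on small-molecule microarray slides.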 The following applies: higher = more signal.
Assay [8] in a line: FRG1 expression reporter modulators in myotubes – cell-based, C2C12 myotubes, firefly/Renilla luciferase, luminescence, FRG1 inhibition for FSHD, primary screen (AID 1084). As to conditions: FRG1 promoter luciferase, higher = more signal, called active from +8 up or from −8 down.
A short description of assay [9]: small molecules captured by biotinylated probe aFST – biochemical, small-molecule microarray, fluorescence 635/667, stem cell growth factor project, primary screen (AID 1086).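 Further: score merges 667 nm fluorescence with signal-to-noise of each printed compound spot.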 The following applies: higher = more signal.
Assay [10] can be described thus: binders of probe aHhip on microarray, primary screen, stem cell growth factor project, biochemical, small-molecule microarray, fluorescence 635/667 (AID 1087).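 Further: score merges spot fluorescence at 667nm with spot signal to noise ratio.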 As to conditions: higher = more signal.
Assay [11] relates to PRMT1 (protein arginine N-methyltransferase 1). In words: small molecules binding arginine methyltransferase PRMT1 – biochemical, small-molecule microarray, 635 nm fluorescence, primary screen (AID 1088).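 Further: binding of Prmt1 protein to compounds spotted on small-molecule microarray slides.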 The following applies: higher = more signal.
Assay [12] is described as follows: growth effects on S. cerevisiae YJM789 – YJM789 clinical isolate, OD600, 24 h, basal, primary screen (AID 1089).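 Further: growth of clinical yeast isolate S. cerevisiae YJM 789 seeded 1000 cells per well; test concentration not given here.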 As to conditions: higher = more signal, called active from +8 up or from −8 down.
The nature of assay [13]: S. pombe growth modifiers, basal conditions – strain 972, OD600, 24 h, no modulator, primary screen (AID 1090).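 Further: basal condition with compound alone and no growth modifier present; test concentration not given here.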 As to conditions: S. pombe 972 growth, higher = more signal, called active from +8 up or from −8 down.
Assay [14] is described as follows: budding yeast growth modifiers under rapamycin – strain BY4716, OD600, 96 h, primary screen (AID 1091). Further: test concentration not given here. The following applies: S. cerevisiae BY4716 + rapamycin, higher = more signal, called active from +8 up or from −8 down.
The target of assay [15] is Torsin-1A-interacting protein 2 (Homo sapiens) (UniProt Q8NFQ8). Description: small molecules binding lysate-expressed LULL1 – cell lysate, human LULL1 lysate, 635/667 nm fluorescence, primary screen (AID 1092).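 Further: score merges per-feature 667 nm fluorescence with signal-to-noise.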 The following applies: small-molecule microarray, hLULL1 lysate binding, 635 nm fluorescence; higher = more signal.
The nature of assay [16]: optical density change of DRC41 E. coli – strain DRC41, OD650, 24 h, E. coli filamentation project, primary screen (AID 1093).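 Further: MC1000 strain lacking acrAB efflux and sulA so SOS filamentation is blocked; test concentration not given here.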 The following applies: E. coli DRC41 growth, higher = more signal, called active from +8 up or from −8 down.
Assay [17] is described as follows: probe aLefty2 binding to arrayed compounds – biochemical, biotinylated probe, 635/667 nm fluorescence, primary screen (AID 1094).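 Further: score merges spot fluorescence near 667 nm with spot signal-to-noise ratio.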 The following applies: small-molecule microarray, higher = more signal.
The test system of assay [18] is Noggin (protein binding on small-molecule microarray). In words: small molecules binding Noggin protein – biochemical, 635/667 nm fluorescence, primary screen (AID 1095).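 Further: score merges 667 nm feature fluorescence with signal to noise over triplicate slides.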 As to conditions: 635 nm fluorescence, higher = more signal.
Assay [19] addresses Neurogenic locus notch homolog protein 3 (Homo sapiens) (UniProt Q9UM47). Description: small molecules binding NOTCH3 protein – biochemical, 635/667 nm fluorescence, primary screen (AID 1096). The following applies: small-molecule microarray, 635 nm fluorescence, higher = more signal.
Assay [20] in a line: probe aEGFR binding to arrayed compounds – biochemical, biotinylated probe, 635/667 nm fluorescence, primary screen (AID 1097).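 Further: probe is a biotinylated anti-EGFR antibody binding compounds printed on slides; score combines fluorescence near 667 nm and signal to noise of each spot.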 The following applies: small-molecule microarray, higher = more signal.

Sequence of Neurogenic locus notch homolog protein 3 (Homo sapiens) (Q9UM47 whole entry, looked up): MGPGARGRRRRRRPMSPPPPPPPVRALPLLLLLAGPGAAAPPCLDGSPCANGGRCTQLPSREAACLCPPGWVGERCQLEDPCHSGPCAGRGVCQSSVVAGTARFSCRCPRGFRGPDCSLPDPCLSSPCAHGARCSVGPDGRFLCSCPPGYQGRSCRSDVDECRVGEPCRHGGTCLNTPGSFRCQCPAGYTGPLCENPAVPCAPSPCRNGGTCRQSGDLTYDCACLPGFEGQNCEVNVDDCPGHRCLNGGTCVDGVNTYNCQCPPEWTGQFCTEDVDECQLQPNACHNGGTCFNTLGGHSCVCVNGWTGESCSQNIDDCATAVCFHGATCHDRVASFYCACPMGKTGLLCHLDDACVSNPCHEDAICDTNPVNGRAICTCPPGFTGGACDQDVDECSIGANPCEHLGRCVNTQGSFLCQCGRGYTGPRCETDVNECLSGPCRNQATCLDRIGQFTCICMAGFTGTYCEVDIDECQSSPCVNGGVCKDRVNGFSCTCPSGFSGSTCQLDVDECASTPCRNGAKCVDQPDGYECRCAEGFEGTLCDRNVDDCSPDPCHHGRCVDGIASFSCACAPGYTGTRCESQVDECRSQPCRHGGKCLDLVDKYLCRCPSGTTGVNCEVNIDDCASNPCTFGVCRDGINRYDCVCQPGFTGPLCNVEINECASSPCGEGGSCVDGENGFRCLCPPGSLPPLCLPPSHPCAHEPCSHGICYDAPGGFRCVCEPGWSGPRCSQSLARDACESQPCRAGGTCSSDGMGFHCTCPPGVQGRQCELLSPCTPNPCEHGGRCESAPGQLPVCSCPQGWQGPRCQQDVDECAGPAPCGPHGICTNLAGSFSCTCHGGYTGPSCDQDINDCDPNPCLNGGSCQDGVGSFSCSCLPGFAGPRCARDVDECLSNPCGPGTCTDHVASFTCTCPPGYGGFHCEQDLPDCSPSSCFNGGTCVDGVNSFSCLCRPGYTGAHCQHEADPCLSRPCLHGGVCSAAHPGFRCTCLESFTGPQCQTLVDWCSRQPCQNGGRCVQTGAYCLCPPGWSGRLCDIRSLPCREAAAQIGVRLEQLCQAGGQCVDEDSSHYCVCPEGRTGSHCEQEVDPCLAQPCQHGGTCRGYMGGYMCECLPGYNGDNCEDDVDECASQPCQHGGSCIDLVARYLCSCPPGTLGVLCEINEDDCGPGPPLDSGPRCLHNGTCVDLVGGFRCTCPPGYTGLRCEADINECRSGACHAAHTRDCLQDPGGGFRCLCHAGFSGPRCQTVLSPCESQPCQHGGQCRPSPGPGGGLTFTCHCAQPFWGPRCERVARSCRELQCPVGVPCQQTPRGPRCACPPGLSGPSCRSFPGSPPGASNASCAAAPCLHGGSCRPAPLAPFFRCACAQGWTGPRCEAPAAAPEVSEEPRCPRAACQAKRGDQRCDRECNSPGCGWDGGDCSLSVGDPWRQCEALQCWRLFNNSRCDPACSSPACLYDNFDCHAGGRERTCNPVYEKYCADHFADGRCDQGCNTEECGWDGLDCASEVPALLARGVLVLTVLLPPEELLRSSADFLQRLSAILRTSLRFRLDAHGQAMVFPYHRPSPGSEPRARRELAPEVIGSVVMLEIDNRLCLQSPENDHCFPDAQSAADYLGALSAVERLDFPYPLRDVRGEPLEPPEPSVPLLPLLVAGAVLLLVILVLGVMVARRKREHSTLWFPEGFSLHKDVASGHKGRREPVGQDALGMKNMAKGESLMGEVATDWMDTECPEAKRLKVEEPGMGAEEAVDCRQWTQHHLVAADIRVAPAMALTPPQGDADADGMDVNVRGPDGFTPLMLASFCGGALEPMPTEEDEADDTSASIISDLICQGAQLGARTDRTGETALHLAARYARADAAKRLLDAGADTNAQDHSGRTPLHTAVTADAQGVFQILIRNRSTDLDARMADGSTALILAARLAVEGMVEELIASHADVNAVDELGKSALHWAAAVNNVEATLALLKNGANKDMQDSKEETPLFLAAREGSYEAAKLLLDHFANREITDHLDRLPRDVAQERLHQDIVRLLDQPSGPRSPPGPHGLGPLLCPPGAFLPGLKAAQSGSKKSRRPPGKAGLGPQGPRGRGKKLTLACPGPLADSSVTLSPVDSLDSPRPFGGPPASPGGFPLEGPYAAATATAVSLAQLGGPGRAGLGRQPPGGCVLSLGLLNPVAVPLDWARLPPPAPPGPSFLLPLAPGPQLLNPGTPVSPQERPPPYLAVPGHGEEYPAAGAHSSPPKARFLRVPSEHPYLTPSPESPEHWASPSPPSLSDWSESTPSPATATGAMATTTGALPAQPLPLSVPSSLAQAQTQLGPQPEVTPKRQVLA
Sequence of Pro-neuregulin-1, membrane-bound isoform (Homo sapiens) (Q02297 whole entry, looked up, the tested form may be a part, canonical isoform): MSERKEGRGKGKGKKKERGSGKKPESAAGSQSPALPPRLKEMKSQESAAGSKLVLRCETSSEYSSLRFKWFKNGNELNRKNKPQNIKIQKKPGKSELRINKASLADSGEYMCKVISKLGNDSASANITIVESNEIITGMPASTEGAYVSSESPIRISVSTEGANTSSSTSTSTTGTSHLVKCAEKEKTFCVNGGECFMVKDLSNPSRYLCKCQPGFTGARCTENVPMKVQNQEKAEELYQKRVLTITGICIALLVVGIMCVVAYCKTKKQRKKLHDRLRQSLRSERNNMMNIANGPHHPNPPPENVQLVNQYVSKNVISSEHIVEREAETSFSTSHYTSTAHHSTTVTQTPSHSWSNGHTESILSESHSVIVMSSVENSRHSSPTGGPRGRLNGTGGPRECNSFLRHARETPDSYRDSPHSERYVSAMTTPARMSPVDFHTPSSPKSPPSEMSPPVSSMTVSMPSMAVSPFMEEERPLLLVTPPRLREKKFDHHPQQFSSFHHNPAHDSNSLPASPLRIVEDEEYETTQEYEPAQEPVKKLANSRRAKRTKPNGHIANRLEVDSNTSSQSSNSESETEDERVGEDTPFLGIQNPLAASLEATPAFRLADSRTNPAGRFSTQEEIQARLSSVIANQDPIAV
Sequence of Torsin-1A-interacting protein 2 (Homo sapiens) (Q8NFQ8 whole entry, looked up): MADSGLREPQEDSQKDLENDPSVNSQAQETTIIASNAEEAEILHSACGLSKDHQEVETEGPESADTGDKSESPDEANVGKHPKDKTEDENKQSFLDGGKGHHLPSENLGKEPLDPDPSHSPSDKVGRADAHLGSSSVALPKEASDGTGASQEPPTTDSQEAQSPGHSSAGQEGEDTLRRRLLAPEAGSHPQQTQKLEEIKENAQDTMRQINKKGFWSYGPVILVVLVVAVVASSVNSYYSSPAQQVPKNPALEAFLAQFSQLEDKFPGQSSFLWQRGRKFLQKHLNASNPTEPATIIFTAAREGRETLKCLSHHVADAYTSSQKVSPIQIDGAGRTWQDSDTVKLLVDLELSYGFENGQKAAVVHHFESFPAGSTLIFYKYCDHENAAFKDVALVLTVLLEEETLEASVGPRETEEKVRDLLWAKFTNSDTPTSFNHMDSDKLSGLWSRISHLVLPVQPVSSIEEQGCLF

For `COC(=O)C1(CC(C)C)C=C2C(=C(C(C)C)C(=O)C2C)CN1` (stereo not given), the composite z-score in assay [1] is 0.901; in assay [2], -0.241; in assay [3] it was -0.0578; in [4], -0.589; in assay [5], -0.507; in assay [6], 0.607. The composite z-score in assay [7] is 0.19; in [9], 0.315; in assay [10] it was -0.0603; in [11], -0.866; in assay [15], 0.412; in assay [17], -0.0289. Also, the figures for the composite z-score in assay [18], in [19] and in [20] were -1.29, -0.877 and -0.103, respectively. The z-score in [8] was 1.65 (inactive); in assay [12], -0.166 (inactive); in assay [13] it was -0.0608 (inactive); in assay [14], 1.08 (inactive); in [16], -0.844 (inactive).
On to `CC(C)C[C@@H]1NC(=O)[C@@H]2C[C@H](C(=O)O)[C@H](c3ccc(O)cc3)N2C1=O`, for which the composite z-score in assay [1] is -0.451; in assay [2] it was 1.9; in assay [3], -0.121; in assay [4], 0.338; in [5], 0.529; in assay [6], 0.833. The composite z-score was 1.23 in assay [7]; 0.186 in assay [9]; 0.0373 in assay [10]; 1.54 in assay [11]; 1.77 in [15]; -0.0433 in assay [17]. Further, the composite z-score in [18] worked out at 1.02; in [19], 1.09; in [20], 0.0226. For the same compound, the z-score in [8] was -0.93 (inactive); in assay [12] it was -1.45 (inactive); in assay [13], -1.34 (inactive); in assay [14] it was -0.42 (inactive); in assay [16], 2.31 (inactive).
In the case of `NCCCC[C@@H]1NC(=O)[C@H]2C[C@@H](C(=O)NCc3ccc(F)cc3)[C@@H](c3cccc(OCCO)c3)N2C1=O`, the composite z-score was -0.261 in [1]; 0.357 in [2]; -0.0262 in assay [3]; 0.527 in assay [4]; 0.772 in assay [5]; 1.09 in assay [6]. Also, the composite z-score was 1.33 in assay [7]; 0.182 in assay [9]; -0.0994 in [10]; 1.56 in [11]; 2.69 in assay [15]; -0.0258 in assay [17]. The composite z-score stood at 1.81 in assay [18], 1.05 in [19] and 0.0176 in assay [20]. In addition, the z-score is -0.0673 (inactive) in assay [8]; 1.74 (inactive) in assay [12]; -0.0785 (inactive) in [13]; 0.482 (inactive) in assay [14]; -0.765 (inactive) in assay [16].
Take `C=CC[C@@]1(C(=O)N(C)C)N=C(c2ccc(OCCCO)cc2)O[C@@H]1c1ccccc1`: the composite z-score in [1] was found to be 0.733; in assay [2] it was 1.13; in [3], 0.0917; in [4], 0.794; in assay [5], 0.515; in assay [6] it was 2.08. Also, the composite z-score in assay [7] was determined as 1.38; in assay [9], 0.598; in assay [10], 0.109; in [11] it was 0.52; in assay [15], 3.5; in [17], 0.363. The composite z-score in [18] is -0.474; in assay [19], -0.0401; in [20], 0.464. The z-score was -0.004 (inactive) in assay [8]; -0.69 (inactive) in assay [12]; -2.28 (inactive) in assay [13]; -2.31 (inactive) in assay [14]; -0.343 (inactive) in [16].
For `COC(=O)C(CC#Cc1ccc2c(c1)[C@]1(C(=O)N2)[C@H](c2ccc(O)cc2)N2[C@H](c3ccccc3)[C@H](c3ccccc3)OC(=O)[C@H]2[C@@H]1C(=O)N1CCc2cc(OC)c(OC)cc2C1)C(=O)OC`, the composite z-score was -0.312 in assay [1]; 0.475 in assay [2]; -0.0692 in assay [3]; 0.59 in [4]; 1.07 in assay [5]; 0.296 in [6]. In addition, the composite z-score in assay [7] was 1.27; in [9], 0.652; in [10], -0.0755; in [11], 1.54; in assay [15] it was 1.59; in assay [17], -0.109. Besides, the results for the composite z-score in assay [18], in assay [19] and in assay [20] were 0.958, 1.05 and 0.232, respectively. Also, the z-score in [8] is 1.63 (inactive); in assay [12], 1.39 (inactive); in assay [13] it was 1.12 (inactive); in assay [14], 0.735 (inactive); in assay [16] it was -0.829 (inactive).
